Screening data as filed in PubChem.
Shown are actives, neighbours in structure and some others; about 0.77% of the full set was active somewhere.
Tb PYK inh: T. brucei pyruvate kinase inhibition | Q57TT1 | TbPYK enzyme, Kinase-Glo Plus ATP luminescence, 45 min | Potency, µM (titrated, usually from 76.8 µM), for the others: at the top dose activity, negative = inhibition, hits mostly inhibitors | hit rate 0.12% among 410,000 | AID 624173; note: potency is the fitted concentration of half-maximal effect; % is set by controls: 0 for no effect and ±100 for the full control effect; nearly all actives have a fitted effect of over 50% in size
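Enzyme and substrate buffer are dispensed first and compound is pin-transferred. ADP at 130 uM final then starts the reaction, which runs 45 min at room temperature. Detection reagent is added for 10 min before luminescence is imaged.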
RE007 growth inh: less growth of the S. pombe RE007 Vpr strain; S. pombe RE007 Vpr strain, BacTiter-Glo ATP luminescence, 24 h; hit rate 0.21% among 360,000; Potency, µM (titrated, usually from 92.2 µM), without a hit: top-dose activity change, negative = less growth, hits mostly inhibitors; active = well fitted falling curve with a large enough effect; inconclusive = small, poorly fitted or top-dose-only effect; inactive = no such curve, though single readings can be large or run the other way; note: potency is the fitted concentration of half-maximal effect; % is set by controls: 0 for no effect and ±100 for the full control effect; nearly all actives have a fitted effect of over 50% in size
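Fission yeast RE007 carrying one integrated HIV-1 vpr copy, seeded at OD 0.01 in PMG+AL medium with 23 nL pinned compound. Grown 24 h at 30 degrees; viability read by BacTiter-Glo luminescence after 5 min.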
LmPK inhibitor: blocks Leishmania mexicana pyruvate kinase activity; purified LmPK, Kinase-Glo ATP luminescence, 1 h; Potency, µM (top dose mostly 57.5 µM), for inactives: at the highest dose activity change, negative = inhibition, hits mostly inhibitors; hit rate 0.37% among 290,000; note: potency is the fitted concentration of half-maximal effect; % is set by controls: 0 for no effect and ±100 for the full control effect
Target sequence (Q27686 whole entry, looked up): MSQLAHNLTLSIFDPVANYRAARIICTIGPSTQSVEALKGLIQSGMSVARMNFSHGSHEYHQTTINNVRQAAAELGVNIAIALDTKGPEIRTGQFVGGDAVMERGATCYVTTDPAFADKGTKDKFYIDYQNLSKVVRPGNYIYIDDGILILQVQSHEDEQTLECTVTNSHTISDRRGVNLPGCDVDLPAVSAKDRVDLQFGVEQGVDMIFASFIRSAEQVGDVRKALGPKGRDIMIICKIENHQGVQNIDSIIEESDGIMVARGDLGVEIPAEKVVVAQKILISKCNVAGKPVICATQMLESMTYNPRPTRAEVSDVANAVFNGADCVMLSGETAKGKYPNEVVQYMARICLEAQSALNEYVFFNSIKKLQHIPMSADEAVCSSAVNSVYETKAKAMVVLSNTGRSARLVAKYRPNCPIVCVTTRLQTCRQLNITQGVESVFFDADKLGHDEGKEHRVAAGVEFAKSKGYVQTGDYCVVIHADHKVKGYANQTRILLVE
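0.1 nM LmPK, 0.5 mM PEP, 0.1 mM ADP; 50 mM imidazole pH 7.2, 7 mM MgCl2, 50 mM KCl; 1 h RT. Kinase-Glo luminescence readout, normalized to no-enzyme (full inhibition) and uninhibited wells.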
NS1 inh: inhibitors of influenza NS1 protein function; Potency, µM (doses to about 46.1 µM), inactives show top-dose activity, positive = more growth; hit rate 0.4% among 270,000; calls by dose curve; note: potency is the fitted concentration of half-maximal effect; actives are rising curves; nearly all actives have a fitted effect of over 50% in size
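S. cerevisiae expressing influenza A NS1, grown in glucose, washed, then diluted 1:100 into pH 6.0 -URA galactose medium with 23 nl compound. Growth recovery read as OD600; NS1-free strain serves as control.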
Flu NS1 inh: influenza NS1 function inhibition validation; activity change, negative = inhibition, % at 32.9 µM; influenza NS1 function cell assay, 15-point titration; shares compounds with NS1 inh; 1,400 tested, under 10 active; calls by dose curve; note: 0% is about no effect
PR8 titer: reduces influenza A/PR/8/34 replication in MDCK cells | shares compounds with NS1 inh | virus titer (log TCID50), log10 TCID50 at 5 µM | hit rate 30% among 95 | MDCK infected influenza A/PR/8/34, virus titer TCID50; stronger effect = lower value; call rule not given here
Numbers without * were called inactive; ? = inconclusive; nt = not tested or not shown; [ ] = dose if it differs, or a comment. Unless noted, calls come from the whole dose curve; as a rule, active = well fitted curve in the direction sought with a large enough effect; inconclusive = small, poorly fitted or top-dose-only effect, or another doubt; inactive = no such curve, though single readings can be large; an effect the other way counts as inactive or inconclusive.

SMILES	Tb PYK inh	RE007 growth inh	LmPK inhibitor	NS1 inh	Flu NS1 inh	others
Cc1ccc(NC2CCCN(C(=O)CCN3CCOCC3)C2)cc1C (stereo unspecified)	0%	-2%	0%	?	-3
Cc1cc(C)nc(OC(C(=O)O)C(OCc2ccccc2)(c2ccccc2)c2ccccc2)n1 (stereo unspecified)	-2%	2%	10%	17%	nt
CCc1ccccc1OCCOc1ccc(C)cc1OC	-14%	-15%	-6%	-50%	nt
COc1ccc(COc2cc(-c3cccc(OC)c3)nc3ccc(N)cc23)cc1	-4%	-15%	9%	4.5µM*	-4
Oc1cccc(N2Cc3ccccc3C2)c1	-8%	-4%	-23%	2%	nt
CN1CCN(CCCNC(=O)c2ccc3c(c2)N(Cc2ccc(F)cc2)CCS3)CC1	7%	-5%	-2%	2.8µM*	-5
CN1CCN(C2=Nc3ccccc3Oc3ccc(Cl)cc32)CC1	-2%	-3%[18.4 µM]	-1%	?	-21	PR8 titer=7.3*
Cc1c(-c2cccc(NC(=O)Nc3ccccc3)c2)nc2ncccn12	-10%	nt	nt	nt	nt
O=C(O)[C@H]1C2c3ccccc3C(c3ccccc32)[C@@H]1C(=O)NCC1CC1	nt	nt	nt	-9%	nt
CC/C(O)=N/S(=O)(=O)c1ccc(-c2c(-c3ccccc3)noc2C)cc1	3%	nt	nt	nt	nt
CC(=O)Nc1cc2ccccc2oc1=O	6%	5%	0%	nt	nt
CCOC(=O)c1cccc(NC(=O)NC2COc3ccccc3C2)c1 (stereo unspecified)	-5%	nt	nt	nt	nt
COc1cc(/C=C/C(=O)O)cc(S(=O)(=O)Nc2ccccc2Oc2ccccc2)c1OC	-1%	10%	1%	?	39
Oc1ccc([C@H](O)C2CCCCN2)cc1O (stereo partly specified)	nt	nt	nt	0%	nt
O=C(Nc1ccc(O)c(-c2nc3ccccc3o2)c1)C1(c2ccc([N+](=O)[O-])cc2)CCCC1	-6%	-8%	-1%	8.9µM*	-17
COc1cc(-c2n[nH]c(=S)n2C(C)c2ccccc2)cc(OC)c1OC (stereo unspecified)	?	9%	?	24%	nt
C#CC1(OC(C)=O)CCC2C3CCC4=CC(OC(C)=O)CCC4C3CCC21C (stereo unspecified)	-9%	nt	nt	nt	nt
Cc1c(C)c2ccc(OC(C)C(=O)N[C@@H](Cc3c[nH]c4ccccc34)C(=O)O)c(C)c2oc1=O (stereo partly specified)	7%	5%	-4%	10µM*	19
COc1cccc(OCc2cc(=O)n3c(-c4ccccc4)csc3n2)c1	-4%	nt	nt	nt	nt
CSCC[C@H](NC(=O)[C@@H](Cc1ccc(O[S+](=O)([O-])O)cc1)NC(=O)[C@H](N)CC(=O)O)C(=O)NCC(=O)N[C@@H](Cc1c[nH]c2ccccc12)C(=O)N[C@H](CCSC)C(=O)N[C@H](CC(=O)O)C(=O)N[C@@H](Cc1ccccc1)C(N)=O	-6%	nt	nt	nt	nt
O=C(Cc1c(F)cccc1Cl)OCN1C(=O)c2ccccc2C1=O	-9%	8%	-4%	2.2µM*	-6
CCC(CC)C(=O)OCc1cc(=O)n2nc(C3CC3)sc2n1	-1%	nt	nt	nt	nt
Cc1cc(C)c(N(C(=O)Cn2nnc3ccccc32)C(C(=O)NC(C)(C)C)c2ccsc2)c(C)c1 (stereo unspecified)	5%	1%	1%	8%	nt
CN1CC[C@@]2(C)c3cc(O)ccc3N(C)C12 (stereo partly specified)	nt	nt	nt	13µM*	1
CCCOc1ccc(C2NC(=S)NC(c3ccccc3)=C2C(=O)Nc2ccc(C)cc2)cc1OC (stereo unspecified)	-4%	4%	6%	13µM*	0
C[C@H](NC(=O)c1nc[nH]c1C(=O)N[C@@H](Cc1ccccc1)C(=O)OC(C)(C)C)C(=O)OCc1ccccc1	-7%	-12%	0%	11µM*	9
COc1cc(/C=N/NC(=O)CCc2c(C)n[nH]c2C)ccc1O	13%	12%	7%	11%	nt
CCCCn1c(=O)cc(O)c2ccccc21	4%	21%	-6%	10µM*	27
